Inconclusive results are not listed. Active and inactive are the calls of the source. Unless noted, the call rests on the fitted dose curve; in most records, active means well fitted curve in the direction sought with a large enough effect in the repeat runs; inconclusive means weak or mixed curves; inactive means no such curve, though single readings can be large; an effect the other way counts as inactive or inconclusive.
Columns and labels:
[1] = qHTS assay to identify small molecule agonists of the peroxisome proliferator-activated receptor delta (PPARd) signaling pathway - cell viability counter screen (AID 743211); further: on the % scale 0 is the no-effect control and ±100 the full control effect; nearly all actives have a fitted effect of over 55% in size
Outline: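 Viability was measured as CellTiter-Glo luminescence (30 min, room temperature) in the same wells as the beta-lactamase readout. GeneBLAzer PPARd UAS-bla HEK293H cells received compound after 5 h plating and were incubated 17 h at 37 C.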

[2] = biological target: Peroxisome proliferator-activated receptor delta (Homo sapiens) (UniProt Q03181); test: qHTS assay to identify small molecule agonists of the peroxisome proliferator-activated receptor delta (PPARd) signaling pathway (AID 743212; calls by dose curve; further: on the % scale 0 is the no-effect control and ±100 the full control effect)
Peroxisome proliferator-activated receptor delta (Homo sapiens), sequence (Q03181 whole entry, looked up): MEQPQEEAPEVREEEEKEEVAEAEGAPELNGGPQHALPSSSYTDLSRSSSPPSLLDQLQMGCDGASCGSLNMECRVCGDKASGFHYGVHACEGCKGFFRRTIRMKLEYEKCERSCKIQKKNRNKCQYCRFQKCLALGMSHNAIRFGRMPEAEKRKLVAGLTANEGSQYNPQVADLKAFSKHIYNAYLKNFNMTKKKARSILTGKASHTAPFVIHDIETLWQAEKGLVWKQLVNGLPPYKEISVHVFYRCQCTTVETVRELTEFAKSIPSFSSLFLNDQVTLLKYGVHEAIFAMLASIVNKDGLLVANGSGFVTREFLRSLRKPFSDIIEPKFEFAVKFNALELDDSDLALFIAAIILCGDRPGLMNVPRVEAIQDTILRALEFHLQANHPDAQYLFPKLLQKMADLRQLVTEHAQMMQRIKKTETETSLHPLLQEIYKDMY
Outline: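 A PPARd-bla HEK293H line with beta-lactamase under an Upstream Activator Sequence is treated with compounds at 37 C. Substrate loading for 2 h at room temperature precedes the fluorescence measurement.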

[3] = qHTS assay to identify small molecule antagonists of the peroxisome proliferator-activated receptor delta (PPARd) signaling pathway - cell viability counter screen (AID 743213); further: on the % scale 0 is the no-effect control and ±100 the full control effect; nearly all actives have a fitted effect of over 50% in size
Outline: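 Cytotoxicity counter screen: CellTiter-Glo luminescence read 30 min after addition, in the same wells as the reporter assay. There, PPARd UAS-bla HEK293H cells (3000/well) were treated 17 h at 37 C with compound and 300 nM L165041.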

[4] = biological target: Bile acid receptor (Homo sapiens) (UniProt Q96RI1); test: qHTS assay to identify small molecule antagonists of the farnesoid-X-receptor (FXR) signaling pathway (AID 743217; active means well fitted inhibition curve with a large enough effect in the signal ratio in the repeat runs, not every such curve was filed as active; the % refers to the signal ratio; further: on the % scale 0 is the no-effect control and ±100 the full control effect)
Bile acid receptor (Homo sapiens), sequence (Q96RI1 whole entry, looked up): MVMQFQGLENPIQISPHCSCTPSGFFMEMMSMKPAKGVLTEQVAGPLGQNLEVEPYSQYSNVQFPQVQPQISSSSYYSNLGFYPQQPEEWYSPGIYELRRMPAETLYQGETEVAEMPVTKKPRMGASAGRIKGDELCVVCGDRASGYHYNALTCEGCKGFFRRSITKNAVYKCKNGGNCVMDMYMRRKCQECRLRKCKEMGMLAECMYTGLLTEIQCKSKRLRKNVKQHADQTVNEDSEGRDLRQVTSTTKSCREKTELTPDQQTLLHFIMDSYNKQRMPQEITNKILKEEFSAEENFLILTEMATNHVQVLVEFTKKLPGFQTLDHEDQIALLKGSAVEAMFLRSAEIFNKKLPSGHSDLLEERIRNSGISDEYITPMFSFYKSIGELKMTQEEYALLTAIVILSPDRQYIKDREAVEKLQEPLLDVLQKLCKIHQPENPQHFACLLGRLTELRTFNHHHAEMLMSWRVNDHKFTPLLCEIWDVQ
Outline: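 HEK 293T FXR-UAS-bla, 5000 cells/well; compound + CDCA 50 uM final; 16 h, 37 °C; B/G FRET substrate 2 h RT; fluorescence.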

[5] = qHTS assay to identify small molecule agonists of the farnesoid-X-receptor (FXR) signaling pathway - cell viability counter screen (AID 743218); further: on the % scale 0 is the no-effect control and ±100 the full control effect; nearly all actives have a fitted effect of over 45% in size
Outline: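 HEK 293T FXR-bla cells; 5 h pre-incubation, 16 h compound exposure at 37 C; LiveBLAzer substrate 2 h RT, then CellTiter-Glo 30 min RT, luminescence.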

[6] = biological target: Bile acid receptor (Homo sapiens) (UniProt Q96RI1); test: qHTS assay to identify small molecule agonists of the farnesoid-X-receptor (FXR) signaling pathway (AID 743220; active means well fitted activation curve with a large enough effect in the signal ratio in the repeat runs, not every such curve was filed as active; the % refers to the signal ratio; further: on the % scale 0 is the no-effect control and ±100 the full control effect)
Outline: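 Beta-lactamase reporter under UAS control in GeneBLAzer FXR HEK 293T cells (5000/well) measured with LiveBLAzer FRET substrate after 2 h at room temperature. Compound exposure lasted 16 h at 37C.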

[7] = qHTS assay to identify small molecule antagonists of the farnesoid-X-receptor (FXR) signaling pathway - cell viability counter screen (AID 743221; active means well fitted cell-killing curve with a large enough effect in the repeat runs, not every such curve was filed as active; further: on the % scale 0 is the no-effect control and ±100 the full control effect; nearly all actives have a fitted effect of over 50% in size)
Outline: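 Cytotoxicity counter screen run in the FXR-bla reporter wells: HEK 293T cells exposed to compound with 50 uM (final) chenodeoxycholic acid for 16 h, 37 C, then viability measured by CellTiter-Glo luminescence after 30 min, room temperature.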

[8] = biological target: Vitamin D3 receptor (Homo sapiens) (UniProt P11473); test: qHTS assay to identify small molecule agonists of the vitamin D receptor (VDR) signaling pathway (AID 743222; calls by dose curve; further: on the % scale 0 is the no-effect control and ±100 the full control effect)
Vitamin D3 receptor (Homo sapiens), sequence (P11473 whole entry, looked up): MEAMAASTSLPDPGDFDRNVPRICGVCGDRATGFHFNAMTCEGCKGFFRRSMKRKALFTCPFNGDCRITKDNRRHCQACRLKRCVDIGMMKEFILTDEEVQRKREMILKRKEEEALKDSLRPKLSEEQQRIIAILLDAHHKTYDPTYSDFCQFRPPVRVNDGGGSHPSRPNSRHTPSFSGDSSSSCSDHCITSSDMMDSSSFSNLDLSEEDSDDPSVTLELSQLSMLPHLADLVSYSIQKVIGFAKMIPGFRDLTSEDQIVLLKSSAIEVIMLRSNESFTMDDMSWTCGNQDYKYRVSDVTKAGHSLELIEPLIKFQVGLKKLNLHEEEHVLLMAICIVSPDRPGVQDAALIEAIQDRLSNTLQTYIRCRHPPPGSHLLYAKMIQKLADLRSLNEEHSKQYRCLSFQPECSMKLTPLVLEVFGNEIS
Outline: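 VDR-bla cells, 2,000/well; 4 h preincubation 37C; cpd (DMSO) 16 h; LiveBLAzer B/G substrate 2 h RT; fluorescence intensity read.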

[9] = biological target: Vitamin D3 receptor (Homo sapiens) (UniProt P11473); test: qHTS assay to identify small molecule antagonists of the vitamin D receptor (VDR) signaling pathway (AID 743223; active means well fitted inhibition curve with a large enough effect in the signal ratio in the repeat runs, not every such curve was filed as active; the % refers to the signal ratio; further: on the % scale 0 is the no-effect control and ±100 the full control effect)
Outline: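 Antagonist mode: compound added to VDR-bla cells alongside agonist 1alpha,25-dihydroxyvitamin D3 (3 nM final), incubation 16 h at 37C. Read-out is LiveBLAzer FRET fluorescence, 2 h at room temperature.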

[10] = qHTS assay to identify small molecule agonists of the vitamin D receptor (VDR) signaling pathway - cell viability counter screen (AID 743224); further: series mostly up to about 63 µM; on the % scale 0 is the no-effect control and ±100 the full control effect; nearly all actives have a fitted effect of over 50% in size
Outline: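 Luminescence from CellTiter-Glo, read after 30 min at room temperature, reports viability of VDR-bla cells treated with compounds for 16 h at 37C in the wells used for the beta-lactamase FRET read.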

[11] = qHTS assay to identify small molecule antagonists of the vitamin D receptor (VDR) signaling pathway - cell viability counter screen (AID 743225); further: on the % scale 0 is the no-effect control and ±100 the full control effect; nearly all actives have a fitted effect of over 50% in size
Outline: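 Cytotoxicity counter screen read by CellTiter-Glo luminescence (30 min, room temperature) in the same wells as the VDR-bla antagonist readout. HEK 293T VDR-UAS-bla cells had 16 h at 37C with compound and 3 nM (final) 1-alpha,25-dihydroxyvitamin D3, then 2 h with FRET substrate.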

[12] = qHTS assay to identify small molecule agonists of the NFkB signaling pathway (AID 1159509; active means well fitted curve in the direction sought with a large enough effect in the signal ratio in the repeat runs, not every such curve was filed as active; the % refers to the signal ratio)
Outline: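 NFkB-bla ME-180 cells carry a beta-lactamase reporter under an NF-kB response element. They were plated overnight, then exposed to compounds for 5 h at 37 C. Read-out is LiveBLAzer FRET after 1.5 hr at room temperature (405 nm excitation; 460/530 nm emission).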

[13] = qHTS assay to identify small molecule agonists of the NFkB signaling pathway - cell viability counter screen (AID 1159515; calls by dose curve; further: series mostly up to about 61 µM; on the % scale 0 is the no-effect control and ±100 the full control effect; nearly all actives have a fitted effect of over 55% in size)
Outline: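 Luminescence from CellTiter-Glo (30 min, room temperature) gives viability, measured in the same wells as the beta-lactamase reporter read. Cells were NFkB-bla ME-180, 2,000 per well, treated 5 hr with compounds.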

[14] = qHTS assay to identify small molecule agonists of the endoplasmic reticulum stress response signaling pathway (AID 1159516; active means well fitted activation curve with a large enough effect in the signal ratio in the repeat runs, not every such curve was filed as active; the % refers to the signal ratio; further: on the % scale 0 is the no-effect control and ±100 the full control effect)
Outline: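 Read-out is beta-lactamase cleavage of a FRET substrate (405 nm excitation; 460 and 530 nm emissions) in ESRE-bla HeLa cells after a 5 hr compound exposure at 37 C. Substrate incubation ran 2 hr at room temperature.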

[15] = qHTS assay to identify small molecule agonists of the endoplasmic reticulum stress response signaling pathway - cell viability counter screen (AID 1159517; calls by dose curve)
Outline: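 CellTiter-Glo was added to wells already read for beta-lactamase FRET, and luminescence was recorded 30 min later. Cells: ESRE-bla HeLa, 1,500 per well, compound exposure 5 hr at 37 C.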

[16] = qHTS assay to identify small molecule antagonists of the retinoid-related orphan receptor gamma (ROR-gamma) signaling pathway - cell viability counter screen (AID 1159520)
Outline: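 Tet-on ROR gamma CHO cells (1,000/well) were plated 4 hr, given compounds in DMSO for 2 hr at 37 C, then induced with 1 uM final doxycycline for 16 hr. Viability was read as ATP by CellTiter-Glo luminescence after 30 min.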

[17] = biological target: Nuclear receptor ROR-gamma (Homo sapiens) (UniProt P51449); test: qHTS assay to identify small molecule antagonists of the retinoid-related orphan receptor gamma (ROR-gamma) signaling pathway (AID 1159521)
Outline: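 Antagonist read-out: drop in luminescence (ONE-Glo) from an RORE-LUC reporter in CHO cells with doxycycline-inducible ROR-gamma; 2 hr compound pretreatment, 1 uM doxycycline, 16 hr incubation at 37 C.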

[18] = qHTS assay to identify small molecule agonists of the AP-1 signaling pathway - cell viability counter screen (AID 1159525; calls by dose curve; further: nearly all actives have a fitted effect of over 55% in size)
Outline: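 ME-180 AP-1-bla, 2500 cells/well, Opti-MEM + 0.5% dialyzed FBS; overnight 37 °C; cpd 15-pt titration, 5 h 37 °C; CellTiter-Glo 30 min RT; luminescence read; normalised to TOAB and DMSO controls.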

[19] = qHTS assay to identify small molecule agonists of the AP-1 signaling pathway (AID 1159526; calls by dose curve; further: on the % scale 0 is the no-effect control and ±100 the full control effect)
[20] = biological target: Peroxisome proliferator-activated receptor delta (Homo sapiens) (UniProt Q03181); test: qHTS assay to identify small molecule antagonists of the peroxisome proliferator-activated receptor delta (PPARd) signaling pathway (AID 743215; active means well fitted inhibition curve with a large enough effect in the signal ratio in the repeat runs, not every such curve was filed as active; the % refers to the signal ratio)
Outline: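 Read-out is beta-lactamase FRET fluorescence, measured 2 h after substrate addition at room temperature. Beforehand, UAS-bla HEK293H cells carrying the PPARd reporter were exposed to compounds with L165041 at 300 nM final for 17 h at 37 C.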

O=C(O)/C=C/c1ccccc1
inactive: outcome [1] | outcome [2] | outcome [3] | outcome [4] | Potency [5] | outcome [6] | outcome [7] | outcome [8] | outcome [9] | outcome [10] | outcome [11] | outcome [12] | outcome [13] | outcome [14] | outcome [15] | outcome [16] | outcome [17] | outcome [18] | outcome [19]

CC1=NN(c2ccc(S(=O)(=O)O)cc2)C(=O)C1N=Nc1ccccc1 (stereo not drawn)
inactive: outcome [1] | outcome [2] | outcome [3] | outcome [20] | Potency [5] | outcome [7] | outcome [8] | outcome [10] | outcome [11] | outcome [12] | outcome [13] | outcome [14] | outcome [15] | outcome [16] | outcome [17] | outcome [18] | outcome [19]

CCN(CCC#N)c1ccccc1
inactive: outcome [1] | outcome [2] | outcome [3] | outcome [20] | outcome [4] | Potency [5] | outcome [7] | outcome [8] | outcome [10] | outcome [11] | outcome [12] | outcome [13] | outcome [14] | outcome [15] | outcome [16] | outcome [17] | outcome [18] | outcome [19]

COC(OC)C(C)c1ccccc1 (stereo not drawn)
inactive: outcome [1] | outcome [2] | outcome [3] | outcome [20] | Potency [5] | outcome [7] | outcome [9] | outcome [11] | outcome [12] | outcome [13] | outcome [14] | outcome [15] | outcome [16] | outcome [17] | outcome [18] | outcome [19]

CC(C)(C)NCCO
inactive: outcome [2] | outcome [3] | Potency [5] | outcome [7] | outcome [8] | outcome [9] | outcome [10] | outcome [11] | outcome [12] | outcome [13] | outcome [14] | outcome [15] | outcome [16] | outcome [17] | outcome [18] | outcome [19]

CO/N=C(/C(=O)N[C@@H]1C(=O)N2C(C(=O)O)=C(Cn3nnc(C)n3)CS[C@H]12)c1csc(N)n1
inactive: outcome [1] | outcome [3] | outcome [4] | Potency [5] | outcome [6] | outcome [7] | outcome [8] | outcome [9] | outcome [10] | outcome [11] | outcome [12] | outcome [13] | outcome [14] | outcome [15] | outcome [16] | outcome [17] | outcome [18] | outcome [19]

C=CCOc1c(Br)cc(C(C)(C)c2cc(Br)c(OCC=C)c(Br)c2)cc1Br
inactive: outcome [1] | outcome [3] | outcome [4] | Potency [5] | outcome [6] | outcome [7] | outcome [8] | outcome [10] | outcome [11] | outcome [12] | outcome [13] | outcome [14] | outcome [15] | outcome [16] | outcome [17] | outcome [18] | outcome [19]

CCCCC(=O)N(C)C
inactive: outcome [2] | outcome [3] | outcome [20] | Potency [5] | outcome [8] | outcome [9] | outcome [10] | outcome [11] | outcome [12] | outcome [13] | outcome [14] | outcome [15] | outcome [16] | outcome [17] | outcome [18] | outcome [19]

CCC(C)(C)C1CCC(=O)CC1
inactive: outcome [1] | outcome [2] | outcome [3] | Potency [5] | outcome [7] | outcome [9] | outcome [10] | outcome [11] | outcome [12] | outcome [13] | outcome [14] | outcome [15] | outcome [16] | outcome [17] | outcome [18] | outcome [19]

CCCCC(CC)CNC(=O)CC(C)OC(=O)CCC(=O)O (stereo not drawn)
inactive: outcome [2] | outcome [3] | outcome [20] | outcome [4] | Potency [5] | outcome [6] | outcome [7] | outcome [8] | outcome [9] | outcome [10] | outcome [11] | outcome [12] | outcome [13] | outcome [14] | outcome [15] | outcome [16] | outcome [17] | outcome [18] | outcome [19]

NCCc1ccn[nH]1
inactive: outcome [2] | outcome [3] | Potency [5] | outcome [7] | outcome [10] | outcome [11] | outcome [12] | outcome [13] | outcome [14] | outcome [15] | outcome [16] | outcome [17] | outcome [18] | outcome [19]

O=C1OC(=O)c2cc(Oc3ccc4c(c3)C(=O)OC4=O)ccc21
inactive: outcome [1] | outcome [4] | outcome [6] | outcome [8] | outcome [10] | outcome [11] | outcome [12] | outcome [13] | outcome [14] | outcome [15] | outcome [16] | outcome [17] | outcome [18] | outcome [19]

O=C(Nc1cccc(C2=NCCN2)c1)Nc1cccc(C2=NCCN2)c1
inactive: outcome [2] | outcome [3] | Potency [5] | outcome [7] | outcome [10] | outcome [12] | outcome [13] | outcome [14] | outcome [15] | activity, negative = cytotoxicity [16] 4.97% [at 19 µM] | activity change, negative = inhibition [17] -4.66% [at 19 µM] | viability change, negative = cytotoxic [18] 3.95% [at 15.8 µM] | activation [19] -8.47% [at 15.8 µM]

COc1ccc(N=Nc2cc(C)c(N=Nc3ccc(S(=O)(=O)O)cc3)cc2OC)cc1
inactive: outcome [1] | outcome [2] | outcome [3] | Potency [5] | outcome [7] | outcome [9] | outcome [10] | outcome [11] | outcome [12] | outcome [13] | outcome [14] | outcome [15] | outcome [16] | outcome [17] | outcome [18] | outcome [19]

COc1ccc(NS(=O)(=O)c2ccc(N)cc2)nn1
inactive: outcome [1] | outcome [2] | outcome [3] | outcome [4] | outcome [6] | outcome [7] | outcome [8] | outcome [9] | outcome [10] | outcome [11] | outcome [12] | outcome [13] | outcome [14] | outcome [15] | outcome [16] | outcome [17] | outcome [18] | outcome [19]

Cc1c(C(C)C)c(=O)n(-c2ccccc2)n1C
inactive: outcome [1] | Potency [5] | outcome [7] | outcome [9] | outcome [10] | outcome [12] | outcome [13] | outcome [14] | outcome [15] | outcome [16] | outcome [17] | outcome [18] | outcome [19]

CCC1Nc2cc(Cl)c(S(N)(=O)=O)cc2S(=O)(=O)N1 (stereo not drawn)
inactive: outcome [2] | outcome [3] | outcome [4] | Potency [5] | outcome [6] | outcome [7] | outcome [8] | outcome [9] | outcome [10] | outcome [11] | outcome [12] | outcome [13] | outcome [14] | outcome [15] | outcome [16] | outcome [17] | outcome [18] | outcome [19]

From PubChem BioAssay (Tox21)
